Holding throughout (assay): DAPPL (digital affinity profiling via proximity ligation, sequencing); 10 mM Tris-HCl pH 7.5, 50 mM NaCl, 1 mM DTT, 4% glycerol, room temperature, 30 min; GST-TFs on glutathione beads, 16-mer random dsDNA library, 0.1% formaldehyde crosslink after washing; high values mean tight binding
The target of one experiment is T1, ELK1 (Homo sapiens, UniProt P19419 1-428).
T1 sequence: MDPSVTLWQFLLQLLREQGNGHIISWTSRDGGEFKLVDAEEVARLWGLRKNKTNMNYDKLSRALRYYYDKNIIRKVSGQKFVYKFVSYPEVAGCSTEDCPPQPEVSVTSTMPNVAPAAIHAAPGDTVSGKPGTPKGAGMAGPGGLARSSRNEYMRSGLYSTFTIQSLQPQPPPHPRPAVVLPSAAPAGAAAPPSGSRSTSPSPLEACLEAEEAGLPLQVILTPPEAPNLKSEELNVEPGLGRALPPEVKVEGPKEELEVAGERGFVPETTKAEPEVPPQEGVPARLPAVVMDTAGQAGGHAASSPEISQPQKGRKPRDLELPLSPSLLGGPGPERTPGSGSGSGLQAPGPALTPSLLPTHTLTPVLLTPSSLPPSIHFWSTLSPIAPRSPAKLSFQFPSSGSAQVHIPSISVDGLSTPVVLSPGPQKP
The following applies: protein: recombinant; tags: N-terminal GST; dsDNA, one strand shown. Put shortly:
(§1)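 Human transcription factors were made in yeast as GST fusions, captured on glutathione beads and barcoded with DNA. With a tag-only sample included, the pool was incubated with 200 nmole of a random double-stranded 16-mer DNA library in Tris/NaCl/DTT/glycerol buffer at room temperature for 30 min, then crosslinked with 0.1% formaldehyde after washing, ligated by proximity, amplified and sequenced. For binding signal, each hexamer's read frequency for a factor is divided by its frequency for the tag-only sample.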

Another experiment addresses T2, GABPA (Homo sapiens, UniProt Q06546 1-454).
T2 sequence: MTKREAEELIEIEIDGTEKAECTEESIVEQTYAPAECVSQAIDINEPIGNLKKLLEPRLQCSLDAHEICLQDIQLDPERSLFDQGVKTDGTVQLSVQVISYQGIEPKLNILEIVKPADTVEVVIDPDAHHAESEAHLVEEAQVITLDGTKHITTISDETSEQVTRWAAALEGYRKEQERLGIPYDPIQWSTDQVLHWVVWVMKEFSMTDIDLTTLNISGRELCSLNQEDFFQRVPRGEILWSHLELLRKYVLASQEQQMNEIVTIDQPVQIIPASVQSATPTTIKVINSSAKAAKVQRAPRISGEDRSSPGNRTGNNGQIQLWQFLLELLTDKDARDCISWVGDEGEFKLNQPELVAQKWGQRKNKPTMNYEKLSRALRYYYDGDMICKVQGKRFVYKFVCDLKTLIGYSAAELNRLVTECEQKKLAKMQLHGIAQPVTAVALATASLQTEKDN
The settings on record: protein: recombinant; tags: N-terminal GST; dsDNA, one strand shown. Put shortly: as §1

The next experiment addresses ELF1 (Homo sapiens, UniProt P32519 1-619). The following applies: protein: recombinant; tags: N-terminal GST; dsDNA, one strand shown. The method, boiled down: as §1
The target in another experiment is T3, ELK3 (Homo sapiens, UniProt P41970 1-407).
T3 sequence: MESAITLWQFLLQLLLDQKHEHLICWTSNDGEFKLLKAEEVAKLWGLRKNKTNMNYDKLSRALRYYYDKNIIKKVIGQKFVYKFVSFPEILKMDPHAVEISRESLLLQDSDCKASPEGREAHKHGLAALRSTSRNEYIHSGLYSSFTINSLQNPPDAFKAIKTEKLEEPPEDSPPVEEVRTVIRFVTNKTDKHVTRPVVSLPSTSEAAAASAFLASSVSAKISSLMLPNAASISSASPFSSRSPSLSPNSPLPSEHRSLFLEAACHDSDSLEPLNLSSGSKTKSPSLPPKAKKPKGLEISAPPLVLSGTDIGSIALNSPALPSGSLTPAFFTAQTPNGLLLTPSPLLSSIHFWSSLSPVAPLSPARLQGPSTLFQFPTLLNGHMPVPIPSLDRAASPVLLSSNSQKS
The following applies: protein: recombinant; tags: N-terminal GST; dsDNA, one strand shown. The method, boiled down:
as §1

The next experiment deals with HSF1 (Homo sapiens, UniProt Q00613 1-529). The settings on record: protein: recombinant; tags: N-terminal GST; chain copies: 3; dsDNA, one strand shown. The method, boiled down:
as §1

The target of another experiment is T4, SPIC (Homo sapiens, UniProt Q8N5J4 1-248).
T4 sequence: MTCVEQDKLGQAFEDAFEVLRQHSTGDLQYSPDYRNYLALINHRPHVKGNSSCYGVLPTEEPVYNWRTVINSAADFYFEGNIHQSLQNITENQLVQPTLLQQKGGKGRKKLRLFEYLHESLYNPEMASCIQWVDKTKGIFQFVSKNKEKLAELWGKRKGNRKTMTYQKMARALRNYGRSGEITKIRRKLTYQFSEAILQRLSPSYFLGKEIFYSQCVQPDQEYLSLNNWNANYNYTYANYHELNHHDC
The following applies: protein: recombinant; tags: N-terminal GST; dsDNA, one strand shown. Put shortly:
as §1

In another experiment the target is T5, ELK4 (Homo sapiens, UniProt P28324-2 1-405).
T5 sequence: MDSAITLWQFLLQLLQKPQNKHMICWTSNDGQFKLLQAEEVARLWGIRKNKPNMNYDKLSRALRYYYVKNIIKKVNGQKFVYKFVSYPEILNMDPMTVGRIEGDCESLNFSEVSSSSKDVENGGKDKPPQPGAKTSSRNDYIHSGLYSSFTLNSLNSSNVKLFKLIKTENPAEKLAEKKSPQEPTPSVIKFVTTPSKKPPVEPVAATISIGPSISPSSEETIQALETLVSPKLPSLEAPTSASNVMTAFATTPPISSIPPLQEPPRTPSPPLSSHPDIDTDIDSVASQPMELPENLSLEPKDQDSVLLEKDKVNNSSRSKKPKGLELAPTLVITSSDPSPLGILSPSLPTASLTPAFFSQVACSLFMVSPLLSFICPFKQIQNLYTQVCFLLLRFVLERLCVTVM
The following applies: protein: recombinant; tags: N-terminal GST; dsDNA, one strand shown. The method, boiled down: as §1

The target in the next experiment is T6, ETV2 (Homo sapiens, UniProt O00321 1-342).
T6 sequence: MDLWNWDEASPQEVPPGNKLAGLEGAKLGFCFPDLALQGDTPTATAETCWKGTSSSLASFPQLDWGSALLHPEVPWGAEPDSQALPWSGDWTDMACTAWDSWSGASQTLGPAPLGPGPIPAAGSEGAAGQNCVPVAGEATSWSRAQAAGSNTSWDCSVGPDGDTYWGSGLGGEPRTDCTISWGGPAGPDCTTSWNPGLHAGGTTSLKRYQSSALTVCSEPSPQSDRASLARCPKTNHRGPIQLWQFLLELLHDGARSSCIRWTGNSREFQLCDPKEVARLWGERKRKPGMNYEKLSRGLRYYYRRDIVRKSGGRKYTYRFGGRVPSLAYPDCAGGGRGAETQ
The following applies: protein: recombinant; tags: N-terminal GST; dsDNA, one strand shown. Put shortly:
as §1

The next experiment deals with CRX (Homo sapiens, UniProt O43186 1-299). The following applies: protein: recombinant; tags: N-terminal GST; dsDNA, one strand shown. Put shortly:
as §1

The target in a further experiment is T7, ERF (Homo sapiens, UniProt P50548 1-548).
T7 sequence: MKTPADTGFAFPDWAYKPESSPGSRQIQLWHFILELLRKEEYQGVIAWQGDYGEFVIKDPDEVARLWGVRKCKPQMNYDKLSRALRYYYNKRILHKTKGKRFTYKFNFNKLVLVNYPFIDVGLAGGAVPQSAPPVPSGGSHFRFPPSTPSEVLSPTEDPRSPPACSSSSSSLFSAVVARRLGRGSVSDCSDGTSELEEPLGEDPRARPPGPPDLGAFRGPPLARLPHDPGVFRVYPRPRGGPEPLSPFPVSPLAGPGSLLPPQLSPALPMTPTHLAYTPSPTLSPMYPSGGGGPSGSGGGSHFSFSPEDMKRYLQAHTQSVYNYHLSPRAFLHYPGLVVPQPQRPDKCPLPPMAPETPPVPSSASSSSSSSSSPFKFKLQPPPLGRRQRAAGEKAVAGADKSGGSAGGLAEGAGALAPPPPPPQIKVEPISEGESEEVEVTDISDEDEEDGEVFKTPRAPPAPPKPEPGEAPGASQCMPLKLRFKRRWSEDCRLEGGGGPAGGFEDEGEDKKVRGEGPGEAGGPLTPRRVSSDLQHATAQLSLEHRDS
The following applies: protein: recombinant; tags: N-terminal GST; dsDNA, one strand shown. The method, boiled down: as §1

The target of a further experiment is T8, SPDEF (Homo sapiens, UniProt O95238 1-335).
T8 sequence: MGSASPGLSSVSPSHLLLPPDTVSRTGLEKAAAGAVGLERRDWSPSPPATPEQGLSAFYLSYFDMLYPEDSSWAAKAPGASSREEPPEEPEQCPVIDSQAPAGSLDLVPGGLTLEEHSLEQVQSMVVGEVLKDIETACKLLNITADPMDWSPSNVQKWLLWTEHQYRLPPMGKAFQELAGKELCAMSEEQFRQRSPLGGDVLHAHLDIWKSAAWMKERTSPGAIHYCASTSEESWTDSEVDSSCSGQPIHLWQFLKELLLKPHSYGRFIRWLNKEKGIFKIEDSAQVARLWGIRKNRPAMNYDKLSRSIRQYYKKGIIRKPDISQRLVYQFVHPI
The settings on record: protein: recombinant; tags: N-terminal GST; dsDNA, one strand shown. The method, boiled down:
as §1

Another experiment has as its target T9, ETV7 (Homo sapiens, UniProt Q9Y603 1-341).
T9 sequence: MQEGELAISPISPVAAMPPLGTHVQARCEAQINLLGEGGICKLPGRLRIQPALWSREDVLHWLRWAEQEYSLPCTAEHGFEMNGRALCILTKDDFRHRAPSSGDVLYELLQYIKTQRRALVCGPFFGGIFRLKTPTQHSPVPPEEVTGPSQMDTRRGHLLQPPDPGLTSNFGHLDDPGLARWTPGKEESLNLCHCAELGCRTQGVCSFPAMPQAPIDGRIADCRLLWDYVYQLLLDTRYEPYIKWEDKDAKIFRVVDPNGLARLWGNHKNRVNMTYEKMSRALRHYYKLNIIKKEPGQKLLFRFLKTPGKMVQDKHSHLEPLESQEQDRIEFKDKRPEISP
The settings on record: protein: recombinant; tags: N-terminal GST; dsDNA, one strand shown. Put shortly:
as §1

The next experiment addresses T10, ETV3 (Homo sapiens, UniProt P41162-2 1-143).
T10 sequence: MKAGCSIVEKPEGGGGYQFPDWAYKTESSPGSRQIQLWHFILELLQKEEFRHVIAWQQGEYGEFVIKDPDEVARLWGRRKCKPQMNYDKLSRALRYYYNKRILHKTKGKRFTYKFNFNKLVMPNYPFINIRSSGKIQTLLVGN
The settings on record: protein: recombinant; tags: N-terminal GST; dsDNA, one strand shown. Put shortly: as §1

The target in the next experiment is T11, EHF (Homo sapiens, UniProt Q9NZC4 1-300).
T11 sequence: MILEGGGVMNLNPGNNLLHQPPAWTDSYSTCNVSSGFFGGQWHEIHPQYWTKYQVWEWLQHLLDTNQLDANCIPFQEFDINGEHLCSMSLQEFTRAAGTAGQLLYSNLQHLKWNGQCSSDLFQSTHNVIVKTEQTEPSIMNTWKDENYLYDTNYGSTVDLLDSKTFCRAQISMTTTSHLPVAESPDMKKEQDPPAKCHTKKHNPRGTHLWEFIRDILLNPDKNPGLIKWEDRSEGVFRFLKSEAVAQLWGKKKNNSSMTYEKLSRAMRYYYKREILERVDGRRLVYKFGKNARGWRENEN
The following applies: protein: recombinant; tags: N-terminal GST; dsDNA, one strand shown. The method, boiled down:
as §1

HSF1, sequence (Q00613 whole entry): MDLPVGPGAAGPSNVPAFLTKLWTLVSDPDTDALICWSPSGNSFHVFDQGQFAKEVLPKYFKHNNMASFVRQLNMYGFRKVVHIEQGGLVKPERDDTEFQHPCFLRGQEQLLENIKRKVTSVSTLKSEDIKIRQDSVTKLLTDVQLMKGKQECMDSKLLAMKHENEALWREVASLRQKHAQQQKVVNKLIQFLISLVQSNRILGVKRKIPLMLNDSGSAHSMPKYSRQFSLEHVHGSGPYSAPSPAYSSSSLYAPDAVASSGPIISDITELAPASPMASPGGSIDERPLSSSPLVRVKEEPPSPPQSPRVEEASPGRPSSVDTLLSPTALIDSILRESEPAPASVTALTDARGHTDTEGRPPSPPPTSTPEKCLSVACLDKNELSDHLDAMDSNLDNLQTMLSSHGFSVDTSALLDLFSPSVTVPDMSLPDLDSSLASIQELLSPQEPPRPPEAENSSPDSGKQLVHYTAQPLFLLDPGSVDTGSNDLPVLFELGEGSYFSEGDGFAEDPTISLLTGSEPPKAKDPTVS
CRX, sequence (O43186 whole entry): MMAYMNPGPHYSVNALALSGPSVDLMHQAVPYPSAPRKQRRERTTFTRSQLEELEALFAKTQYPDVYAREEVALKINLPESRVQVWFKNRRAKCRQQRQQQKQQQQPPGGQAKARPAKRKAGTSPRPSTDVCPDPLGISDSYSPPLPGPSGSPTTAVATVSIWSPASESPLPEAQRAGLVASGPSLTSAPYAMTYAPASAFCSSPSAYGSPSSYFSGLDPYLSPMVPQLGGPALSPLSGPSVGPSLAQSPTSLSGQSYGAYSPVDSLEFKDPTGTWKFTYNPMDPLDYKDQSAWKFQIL
ELF1, sequence (P32519 whole entry): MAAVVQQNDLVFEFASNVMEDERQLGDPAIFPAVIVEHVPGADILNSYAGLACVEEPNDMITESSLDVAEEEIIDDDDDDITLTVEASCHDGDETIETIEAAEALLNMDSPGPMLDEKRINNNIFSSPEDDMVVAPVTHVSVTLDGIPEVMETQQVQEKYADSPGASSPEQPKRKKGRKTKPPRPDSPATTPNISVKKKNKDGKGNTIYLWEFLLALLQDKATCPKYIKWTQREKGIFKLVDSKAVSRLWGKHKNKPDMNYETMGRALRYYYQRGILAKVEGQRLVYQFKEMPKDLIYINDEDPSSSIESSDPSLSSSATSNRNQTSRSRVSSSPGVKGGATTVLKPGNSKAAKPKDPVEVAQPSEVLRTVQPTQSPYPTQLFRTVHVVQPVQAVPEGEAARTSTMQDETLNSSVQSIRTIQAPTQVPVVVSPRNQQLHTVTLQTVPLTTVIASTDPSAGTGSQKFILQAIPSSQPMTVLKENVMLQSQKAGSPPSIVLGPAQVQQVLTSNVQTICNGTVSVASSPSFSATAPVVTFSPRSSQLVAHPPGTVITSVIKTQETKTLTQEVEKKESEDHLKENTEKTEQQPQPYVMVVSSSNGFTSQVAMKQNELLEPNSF

On to CGCGAA, for which the binding signal in the experiment with ELK1 was 1.04 fold enrichment (6-mer frequency, TF over GST control); in the experiment with GABPA it was 1.01 fold enrichment (6-mer frequency, TF over GST control); with ELF1 it was 1.03 fold enrichment (6-mer frequency, TF over GST control); with ELK3 it was 1.05 fold enrichment (6-mer frequency, TF over GST control); with HSF1, 1.76 fold enrichment (6-mer frequency, TF over GST control); with SPIC it was 1.02 fold enrichment (6-mer frequency, TF over GST control). The binding signal with ELK4 was 1.08 fold enrichment (6-mer frequency, TF over GST control); with ETV2, 1.11 fold enrichment (6-mer frequency, TF over GST control); with CRX it was 1.05 fold enrichment (6-mer frequency, TF over GST control); with ERF, 1.01 fold enrichment (6-mer frequency, TF over GST control); in the experiment with SPDEF, 1.01 fold enrichment (6-mer frequency, TF over GST control); in the experiment with ETV7, 1.1 fold enrichment (6-mer frequency, TF over GST control). Further, the binding signal in the experiment with ETV3 was 1.01 fold enrichment (6-mer frequency, TF over GST control).
Regarding GCCAGA, the binding signal in the experiment with HSF1 is 1.02 fold enrichment (6-mer frequency, TF over GST control).
Still for that read-out and setting: for GAAGGT the value was 1.14 fold enrichment (6-mer frequency, TF over GST control); for TACCAG, 1.22 fold enrichment (6-mer frequency, TF over GST control).
As to TCCAGC, the binding signal with ELK1 was 1.03 fold enrichment (6-mer frequency, TF over GST control); with EHF, 1.04 fold enrichment (6-mer frequency, TF over GST control); with ELK3, 1.07 fold enrichment (6-mer frequency, TF over GST control); with HSF1 it was 1.44 fold enrichment (6-mer frequency, TF over GST control); with SPIC, 1.06 fold enrichment (6-mer frequency, TF over GST control); with ELK4 it was 1.17 fold enrichment (6-mer frequency, TF over GST control). The binding signal in the experiment with CRX is 1.08 fold enrichment (6-mer frequency, TF over GST control).
